Measurements taken from ChEMBL document CHEMBL4513146, “CO-ADD screening of Karazin Kharkiv National University (Ukraine) compounds”.
Measured potencies and affinities stand elsewhere.

Legend:
[1] = system: Klebsiella pneumoniae; conditions: Concentration 32 ug.mL-1;; ASSAY_TEST Inhibition of Bacterial Growth; detection method Absorption (OD600); MEDIA CAMHB; plate type 384well; NBS; CORNING #3640; time 18 hr
[2] = system: Candida albicans; conditions: Concentration 32 ug.mL-1; ASSAY_TEST Inhibition of Fungal Growth; detection method Absorption (OD530)
[3] = system: Cryptococcus neoformans; conditions: Concentration 32 ug.mL-1; ASSAY_TEST Inhibition of Fungal Growth; detection method Resazurin; Absorption (OD600-OD570); plate type 384well; NBS; CORNING #3640

| SMILES | Inhibition [1] | Inhibition [2] | Inhibition [3] |
| --- | --- | --- | --- |
| CCOc1ccc(NC(=O)Cn2nc3c(Sc4cccc(F)c4)nccn3c2=O)cc1 | -0.38% | 0.06% | -4.31% |
| CC(C)CCn1c(=O)c2sccc2n2c(=O)n(CC(=O)N(C)c3ccccc3)nc12 | 0.74% | -2.64% | -16.67% |
| Cc1cc(Br)ccc1NC(=O)Cn1nc2c(Sc3cccc(F)c3)nccn2c1=O | 4.98% | 6.11% | -9.53% |
| Cc1ccc(-n2ccn3c(=O)n(Cc4ccccc4F)nc3c2=O)cc1C | 7.33% | 0.26% | -12.8% |
| Cc1ccc(NC(=O)Cn2c(=O)c3nnc(C)n3c3ccccc32)cc1C | 6.79% | 0.69% | -4.45% |
| O=C(Cn1nc2c(Oc3ccccc3)nccn2c1=O)Nc1ccc2c(c1)OCCO2 | 6.43% | 0.75% | -7.17% |
| CCCCOc1ccc(-c2cc3c4nnc(SCC(=O)Nc5cc(C)ccc5C)n4ccn3n2)cc1 | -2.43% | 5.83% | -10.24% |
| Cc1ccc(Nc2cc(C)n3c(=O)n(CCOc4ccc(F)cc4)nc3n2)cc1 | 19.26% | 2.38% | -10.19% |
| O=C(Cn1nc2n(CCc3ccccc3)c(=O)c3ccccc3n2c1=O)Nc1ccc2c(c1)OCO2 | 5.15% | 15.71% | -16.57% |
| CN(C(=O)Cn1nc2n(Cc3cccs3)c(=O)c3sccc3n2c1=O)c1ccccc1 | -2.89% | 0.01% | -9.21% |
| CCc1ccc(N(Cc2ccccc2)S(=O)(=O)c2cccn3c(CC)nnc23)cc1 | 8.89% | 13.04% | -8.52% |
| CCCCN(CC)c1ccc2nnc(CCc3nc(-c4ccc5c(c4)OCO5)no3)n2n1 | 3.82% | 3.29% | -4.25% |
| Cc1ccc(NC(=O)Cn2nc3ccc(SC(C)(C)C)nn3c2=O)cc1Cl | 12.42% | 1.72% | -28.11% |
| Cc1cccc(C)c1NC(=O)Cn1nc2c(SC3CCCCC3)nccn2c1=O | 8.3% | 20.03% | -18.68% |
| O=C(CCc1nnc2c3cc(-c4ccc(Cl)cc4)nn3ccn12)N1CCN(c2ccccn2)CC1 | 12.64% | -0.78% | -16.65% |
| Cn1c(=O)c2ccc(C(=O)NC3CCCC3)cc2n2c(SCC(=O)Nc3cc(F)ccc3F)nnc12 | 7.15% | 0.81% | -19.18% |
| COc1ccc(-c2cc3c4nn(CC(=O)Nc5cc(OC)ccc5OC)c(=O)n4ccn3n2)cc1 | 11.83% | 1.43% | -25.14% |
| CCCCOc1ccc(-c2cc3c4nnc(SCC(=O)NCc5ccc(C)cc5)n4ccn3n2)cc1 | 3.76% | 12.04% | -14.64% |
| COC(=O)c1cccc(NC(=O)Cn2nc3c(SCc4ccc(Cl)cc4)nccn3c2=O)c1 | 6.22% | 27.78% | -15.7% |
| Cc1nnc2ccc(S(=O)(=O)N(Cc3ccccc3F)c3cccc(F)c3)cn12 | 4.31% | 10.13% | -4.32% |
| O=c1n(Cc2cccc(Cl)c2)nc2ccc(-c3ccccc3)nn12 | 19.54% | 2.36% | -20.37% |

| SMILES | Inhibition [1] | Inhibition [2] | Inhibition [3] |
| --- | --- | --- | --- |
| CC(C)c1ccc(NC(=O)Cn2nc3c(SCc4ccccc4)nccn3c2=O)cc1 | 2.82% | 10.67% | -15.97% |
| CCOC(=O)N1CCN(C(=O)CCc2nnc3c4cc(-c5ccccc5)nn4ccn23)CC1 | 14.35% | 1.03% | -14.62% |
| COc1cc(NC(=O)Cn2nc3c(N4CCCC(C)C4)nccn3c2=O)cc(OC)c1 (stereo not drawn) | 5.76% | 3.21% | -46.51% |
| Cc1c(Cl)cccc1-n1ccn2c(=O)n(Cc3c(F)cccc3Cl)nc2c1=O | 1.26% | 11.96% | -12.75% |
| Cc1nnc2c(=O)n(CC(=O)Nc3ccccc3Br)c3ccccc3n12 | 8.13% | 2.04% | -7.03% |
| Cc1cccc(Oc2nc3ccccc3n3c(=O)n(CC(=O)NCc4ccco4)nc23)c1C | 3.72% | 36.74% | -27.2% |
| CCC(Sc1nnc2c(=O)n(-c3cccc(OC)c3)ccn12)C(=O)Nc1cc(OC)ccc1OC (stereo not drawn) | 1.63% | 1.95% | -10.37% |
| COc1cccc(Sc2nc3ccccc3n3c(=O)n(CC(=O)Nc4cccc(F)c4)nc23)c1 | 12.26% | -1.78% | -25.49% |
| Cc1ccc(-c2noc(Cn3nc4ccc(-c5ccccc5)nn4c3=O)n2)cc1 | 1.24% | 8.52% | -15.81% |
| CCOc1ccc(NC(=O)Cn2nc3c(N4CCCC(C)C4)nccn3c2=O)cc1 (stereo not drawn) | 13.07% | 0.78% | -15.46% |
| COC(=O)c1ccc(NC(=O)CSc2nnc3ccc(C(=O)Nc4cccc(F)c4)cn23)cc1 | 4.63% | 2.52% | -5.98% |
| CCOc1ccccc1NC(=O)Cn1nc2c3c4c(sc3ncn2c1=O)CCCC4 | 2.08% | 2.9% | -12.75% |
| Cc1ccc(-c2ccc3nn(CC(=O)N4CCN(c5ccc(F)cc5)CC4)c(=O)n3n2)cc1C | 1.03% | 7.38% | -10.89% |
| COc1ccccc1-n1ccn2c(SCC(=O)Nc3ccc(C)cc3Cl)nnc2c1=O | 5.82% | 3.4% | -11.35% |
| O=C(CSc1nnc2c(=O)n(-c3cccc(F)c3)ccn12)Nc1ccc(Br)cc1F | 15.26% | 5.02% | -13.45% |
| O=C(Cn1nc2c(Oc3ccccc3)nccn2c1=O)Nc1ccc(F)cc1F | 0.94% | -1.91% | -7.74% |
| CCCNC(=O)Cn1nc2cc(C)nc(Nc3cc(C)cc(C)c3)n2c1=O | 18.12% | 5.03% | -9.02% |
| O=c1c2nnc(SCc3ccc(F)cc3)n2ccn1-c1ccc(Br)cc1 | 4.74% | 2.87% | -8.82% |
| COc1cccc(-n2ccn3c(SCc4ccc(C)cc4)nnc3c2=O)c1 | 12.94% | 3.44% | -15.83% |
| COc1ccc(CNC(=O)Cn2nc3c(N4CCN(c5ccccc5C)CC4)nccn3c2=O)cc1 | -11.16% | 37.75% | -4.67% |
| CCOc1ccccc1NC(=O)Cn1nc2c(Sc3ccc(C)cc3C)nccn2c1=O | 5.52% | -0.73% | -9.54% |

| SMILES | Inhibition [1] | Inhibition [2] | Inhibition [3] |
| --- | --- | --- | --- |
| Cc1ccc(NC(=O)Cn2nc3c(SC4CCCCC4)nccn3c2=O)c(Br)c1 | 3.74% | 0.73% | -7.42% |
| COc1ccc(CNC(=O)CCc2nnc3c4cc(-c5ccc(Cl)cc5)nn4ccn23)cc1OC | 10.48% | 1.41% | -19.71% |
| CCOc1ccc(-n2ccn3c(SCC(N)=O)nnc3c2=O)cc1 | 16.24% | 1.43% | -5.27% |
| O=c1c2nnc(SCc3ccccc3F)n2ccn1-c1ccc(Br)cc1 | 15.43% | 3.99% | -9.71% |
| Cc1cc(C)c(NC(=O)Cn2c(=O)c3nnc(C(C)C)n3c3ccccc32)c(C)c1 | 11.01% | 4.09% | -5.77% |
| CSc1cccc(NC(=O)Cn2nc3c(Sc4ccccc4)nccn3c2=O)c1 | 1.1% | 18.38% | -12.89% |
| Cc1nnc2ccc(S(=O)(=O)N(Cc3cccc(F)c3)c3cccc(Cl)c3)cn12 | -2.92% | -0.21% | -11.05% |
| COc1cccc(CSc2nnc3c(=O)n(-c4ccccc4OC)ccn23)c1 | 6.64% | 1.36% | -5.34% |
| CCOc1ccc(-n2ccn3c(SCC(=O)Nc4ccc(C)cc4Cl)nnc3c2=O)cc1 | 9.51% | 5.12% | -6.58% |
| CC(C)c1nnc2c(=O)n(CC(=O)Nc3ccc(Cl)c(Cl)c3)c3ccccc3n12 | 5.02% | 3.27% | -9.31% |
| COc1cccc(CN(c2cccc(F)c2)S(=O)(=O)c2ccc3nnc(C)n3c2)c1 | 3.28% | 3.11% | -1.07% |
| CCc1nnc2c(SCC(=O)Nc3ccc4c(c3)OCCO4)nc3ccccc3n12 | 7.64% | 5.98% | -5.14% |
| Cc1ccc(CN(c2cc(C)cc(C)c2)S(=O)(=O)c2cccn3c(C)nnc23)cc1 | 1.08% | -0.03% | -12.99% |
| COc1cccc(CN(c2ccc(F)c(F)c2)S(=O)(=O)c2cccn3c(C)nnc23)c1 | 13.94% | -0.28% | -8.71% |
| COc1cccc(CN(c2cc(C)cc(C)c2)S(=O)(=O)c2cccn3c(C)nnc23)c1 | -4.31% | 1.08% | -6.64% |
| Cc1ccc(-n2ccn3c(SC(C)C(=O)Nc4ccc5c(c4)OCCO5)nnc3c2=O)cc1C (stereo not drawn) | 15.49% | 0.29% | -6.97% |
| COc1cccc(NC(=O)Cn2nc3c(Sc4ccccc4)nccn3c2=O)c1 | 2.45% | 7.99% | -6.51% |
| CCOC(=O)c1ccccc1NC(=O)Cn1nc2c(Oc3ccccc3)nccn2c1=O | 14.49% | 0.37% | -11.47% |
| O=C(CSc1nnc2c(=O)n(-c3ccccc3)ccn12)Nc1ccc(F)cc1F | 1.13% | 1.82% | -4.59% |
